Consider 32 molecules from PubChem BioAssay AID1563 (The Scripps Research Institute Molecular Screening Center, 2009).

The list shows a part of the results. Calls of active or inactive are those of the source. No stated cut-off is given here; in the data, active means activation above about 21%; inactive means the rest.

Sequence of Sphingosine 1-phosphate receptor 1 (Homo sapiens) (P21453 whole entry, looked up): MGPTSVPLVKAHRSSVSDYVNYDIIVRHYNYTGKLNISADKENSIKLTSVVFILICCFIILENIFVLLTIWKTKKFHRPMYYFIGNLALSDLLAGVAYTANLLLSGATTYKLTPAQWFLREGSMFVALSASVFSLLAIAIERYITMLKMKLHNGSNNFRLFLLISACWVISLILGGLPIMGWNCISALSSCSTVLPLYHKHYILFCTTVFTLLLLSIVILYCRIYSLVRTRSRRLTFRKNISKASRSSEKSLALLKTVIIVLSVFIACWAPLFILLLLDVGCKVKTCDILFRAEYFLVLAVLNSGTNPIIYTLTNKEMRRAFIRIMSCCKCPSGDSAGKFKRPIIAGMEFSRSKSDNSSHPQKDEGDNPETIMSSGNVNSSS

This test concerns the target Sphingosine 1-phosphate receptor 1 (Homo sapiens) (UniProt P21453). The test can be described thus: activation of human S1P1 receptor – cell-based, counter-screen for S1P4 agonist project (AID 1563).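 Further: 0% = vehicle wells and 100% = reference agonist.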 The settings on record: S1P1 agonist cell-based assay, at 4.98 µM, active compounds read high. On the technique in general: Counterscreens check selectivity or assay interference.
Regarding `CC(C)C(c1nnnn1C(C)(C)C)N1CCN(Cc2cccnc2)CC1` (configuration not stated), the activation was -9.51% (inactive).

`COC(=O)CNC(=O)C(CCSC)NC(C)=O` (configuration not stated): the activation is -8.17% (inactive).

Turning to `Cc1cc(NC(=O)c2cc(-c3cccs3)on2)nn1Cc1ccc(Cl)cc1`, the activation is 4.89% (inactive).

Regarding `C=CCn1c(SCn2nnc3ccccc3c2=O)nnc1-c1ccc(Cl)cc1`, the activation was -1.97% (inactive).

`CC(Oc1ccc(Br)cc1Br)C(=O)NC1CCCC1` (configuration not stated): the activation was -6.64% (inactive).

With `Cc1ccc(NC(=O)Nc2ccccc2)c(Br)c1`, the activation is 5.03% (inactive).

Take `CC(=O)Nc1ccc(SCC(=O)Nc2ccccc2Oc2ccccc2)cc1`: the activation was -3.81% (inactive).

`CCn1c(CNC(=O)c2ccc(OC)c(OC)c2)nnc1SCC(=O)Nc1ccccc1`: the activation is 0.73% (inactive).

On to `N/C(=N\OC(=O)Cc1ccc([N+](=O)[O-])cc1)c1ccccn1`, for which the activation is -7.04% (inactive).

Consider `CCOc1ccc(-c2nnc(-c3ccco3)o2)cc1`, for which the activation is 2.5% (inactive).

In the case of `O=C(CSc1ccc(-c2ccc(F)cc2)nn1)Nc1ccc2c(c1)OCCO2`, the activation is -2.21% (inactive).

For the molecule `CC(=O)Nc1ccccc1NC(=O)c1cc(C)cc(C)c1`, the activation was -9.63% (inactive).

Take `COc1ccc(C2CC(c3cccs3)=NN2c2ccc(F)cc2)cc1OC` (configuration not stated): the activation was 16.6% (inactive).

For `O=C(CSc1nncn1-c1cccnc1)N1CCOCC1`, the activation is 2.75% (inactive).

For the molecule `CCC(C)NC(=O)C1c2ccccc2Oc2ccccc21` (configuration not stated), the activation was 0.8% (inactive).

Consider `CNC(=O)c1[nH]cnc1C(=O)N[C@@H](CC(C)C)C(=O)OCc1ccccc1`, for which the activation is 11.4% (inactive).

`COc1ccc(C2CC(c3cccs3)=NN2c2ccccc2)cc1` (configuration not stated): the activation is 43.8% (active).

Take `CSc1sc(C(=O)NNC(=O)c2ccc(Cl)cc2)c2c1C=CCC2`: the activation was 2.26% (inactive).

Take `COc1ccccc1CNC(=O)CNC(=O)c1cn(-c2ccccc2OC)c(=O)c2ccccc12`: the activation was -2.71% (inactive).

`Cc1cc(C)c(C#N)c(SCC(=O)NN2CC(=O)N(c3ccccc3F)CC2=O)n1`: the activation was -4.8% (inactive).

Take `CCC(=O)/C(=C(/O)c1ccccc1)c1nc2ccccc2[nH]1`: the activation is -4.01% (inactive).

As to `Cc1noc(C)c1COC(=O)COc1ccc(-c2ccccc2)cc1`, the activation is 0.9% (inactive).

Regarding `O=C(COC(=O)Cc1ccc(F)cc1)Nc1cc(S(=O)(=O)N2CCOCC2)ccc1N1CCCC1`, the activation was 5.34% (inactive).

As to `Cc1cc(C)nc(N(C#N)CC(=O)Nc2ccccc2)n1`, the activation is 0.75% (inactive).

As to `COc1ccc(N2C(=O)C(Cc3ccccc3)NC2=S)cc1` (configuration not stated), the activation was -2.28% (inactive).

Take `CCCCCNC(=O)c1cccnc1SCC(=O)Nc1ccccc1OC`: the activation is 1.32% (inactive).

In the case of `COC(=O)[C@@H]1CC[C@H](C)[C@@H](c2ccc(C)cc2)N1C(=O)c1ccc(/C=N/O[C@H](C)c2cn([C@@H]3COC[C@H]3O)nn2)cc1`, the activation was -3.45% (inactive).

Consider `CC1CCCC(NC(=O)COC(=O)[C@@H]2CC(O)CN2S(=O)(=O)c2ccc3c(c2)OCCO3)C1C` (some centres not stated), for which the activation was -5.42% (inactive).

In the case of `COc1ccc(-n2c(C)cc(C(=O)CN3C(=O)NC4(CCc5ccccc54)C3=O)c2C)cc1` (configuration not stated), the activation is 1.51% (inactive).

For the molecule `O=C(COC(=O)c1cc([N+](=O)[O-])ccc1NCc1ccccc1)NC1CCCCC1`, the activation is -7.16% (inactive).

Consider `O=[N+]([O-])c1cccc(Nc2c3ccccc3nc3ccccc23)c1`, for which the activation is 11.6% (inactive).

With `O=C(CSc1nnc(Nc2ccccc2)s1)Nc1cccnc1Cl`, the activation was -2.54% (inactive).
